Results as given in publication PMC7862700, “An all-to-all approach to the identification of sequence-specific readers for epigenetic DNA modifications on cytosine”.

Assays:
Assay in all cases: DAPPL (digital affinity profiling via proximity ligation, sequencing); 10 mM Tris-HCl pH 7.5, 50 mM NaCl, 1 mM DTT, 4% glycerol, room temperature, 30 min; GST-TFs on glutathione beads, 16-mer random dsDNA library, 0.1% formaldehyde crosslink after washing; high values mean tight binding
Settings in all cases: protein: recombinant; tags: N-terminal GST; dsDNA, one strand shown
FLI1 = target: T1, FLI1 (Homo sapiens, UniProt Q01543 1-452)
T1 sequence: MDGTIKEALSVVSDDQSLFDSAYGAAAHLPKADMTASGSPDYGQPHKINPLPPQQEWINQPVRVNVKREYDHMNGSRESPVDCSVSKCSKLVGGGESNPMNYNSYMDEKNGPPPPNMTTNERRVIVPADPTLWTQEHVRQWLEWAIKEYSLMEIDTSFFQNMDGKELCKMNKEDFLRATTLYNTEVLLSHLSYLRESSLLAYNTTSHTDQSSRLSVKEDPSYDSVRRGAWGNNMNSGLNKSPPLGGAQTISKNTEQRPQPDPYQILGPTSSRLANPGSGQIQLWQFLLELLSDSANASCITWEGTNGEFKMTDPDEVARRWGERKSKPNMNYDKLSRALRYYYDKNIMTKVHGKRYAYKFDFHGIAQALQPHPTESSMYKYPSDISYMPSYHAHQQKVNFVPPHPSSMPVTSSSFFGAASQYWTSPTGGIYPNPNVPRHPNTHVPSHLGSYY
Outline: (§1)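 Each value of binding signal is a hexamer's read frequency for a factor divided by the same hexamer's frequency in the tag-only sample. Barcoded, bead-captured GST fusions of human transcription factors made in yeast were pooled with that sample and incubated with 200 nmole of a random double-stranded 16-mer DNA library in Tris/NaCl/DTT/glycerol buffer at room temperature for 30 min. Washing, 0.1% formaldehyde crosslinking, proximity ligation, PCR and Illumina NextSeq500 sequencing followed.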

ELK1 = target: T2, ELK1 (Homo sapiens, UniProt P19419 1-428)
T2 sequence: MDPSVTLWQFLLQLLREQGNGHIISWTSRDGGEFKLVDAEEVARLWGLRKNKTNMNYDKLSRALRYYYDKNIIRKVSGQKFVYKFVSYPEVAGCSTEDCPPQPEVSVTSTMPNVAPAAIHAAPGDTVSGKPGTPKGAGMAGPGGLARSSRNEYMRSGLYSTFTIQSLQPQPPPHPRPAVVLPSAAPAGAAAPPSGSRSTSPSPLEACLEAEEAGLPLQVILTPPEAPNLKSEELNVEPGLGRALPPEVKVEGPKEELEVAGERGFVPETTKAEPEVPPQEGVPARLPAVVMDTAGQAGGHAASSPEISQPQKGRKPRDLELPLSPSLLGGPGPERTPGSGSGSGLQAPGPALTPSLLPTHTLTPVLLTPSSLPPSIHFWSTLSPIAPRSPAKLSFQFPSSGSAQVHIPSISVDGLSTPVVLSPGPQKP
Outline: as §1

GABPA = target: T3, GABPA (Homo sapiens, UniProt Q06546 1-454)
T3 sequence: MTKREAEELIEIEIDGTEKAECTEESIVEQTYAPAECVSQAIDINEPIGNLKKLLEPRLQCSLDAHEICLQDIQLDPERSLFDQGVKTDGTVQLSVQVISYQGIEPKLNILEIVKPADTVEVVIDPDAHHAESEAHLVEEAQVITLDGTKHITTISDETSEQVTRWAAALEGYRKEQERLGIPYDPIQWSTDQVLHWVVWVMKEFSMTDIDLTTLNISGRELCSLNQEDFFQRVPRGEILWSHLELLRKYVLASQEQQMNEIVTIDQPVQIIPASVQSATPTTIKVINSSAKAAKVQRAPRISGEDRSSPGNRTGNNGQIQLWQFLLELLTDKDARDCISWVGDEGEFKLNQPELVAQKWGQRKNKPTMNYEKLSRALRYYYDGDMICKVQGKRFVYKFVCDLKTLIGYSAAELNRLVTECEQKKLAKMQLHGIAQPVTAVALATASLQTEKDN
Outline: as §1

ERG = target: T4, ERG (Homo sapiens, UniProt P11308 1-479)
T4 sequence: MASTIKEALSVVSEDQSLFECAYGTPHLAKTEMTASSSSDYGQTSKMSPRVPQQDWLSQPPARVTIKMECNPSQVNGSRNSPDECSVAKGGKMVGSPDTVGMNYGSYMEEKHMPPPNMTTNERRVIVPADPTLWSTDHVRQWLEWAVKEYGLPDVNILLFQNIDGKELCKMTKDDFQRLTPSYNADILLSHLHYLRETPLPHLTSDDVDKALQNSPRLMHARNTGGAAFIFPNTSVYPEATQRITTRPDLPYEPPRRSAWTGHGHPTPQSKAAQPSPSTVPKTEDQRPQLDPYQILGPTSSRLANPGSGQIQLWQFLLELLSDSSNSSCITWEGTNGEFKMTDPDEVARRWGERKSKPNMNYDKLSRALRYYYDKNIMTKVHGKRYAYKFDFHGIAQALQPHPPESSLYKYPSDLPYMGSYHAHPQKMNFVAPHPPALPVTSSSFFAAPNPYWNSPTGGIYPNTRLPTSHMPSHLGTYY
Outline: as §1

ELF1 = ELF1 (Homo sapiens, UniProt P32519 1-619)
Sequence of ELF1 (P32519 whole entry): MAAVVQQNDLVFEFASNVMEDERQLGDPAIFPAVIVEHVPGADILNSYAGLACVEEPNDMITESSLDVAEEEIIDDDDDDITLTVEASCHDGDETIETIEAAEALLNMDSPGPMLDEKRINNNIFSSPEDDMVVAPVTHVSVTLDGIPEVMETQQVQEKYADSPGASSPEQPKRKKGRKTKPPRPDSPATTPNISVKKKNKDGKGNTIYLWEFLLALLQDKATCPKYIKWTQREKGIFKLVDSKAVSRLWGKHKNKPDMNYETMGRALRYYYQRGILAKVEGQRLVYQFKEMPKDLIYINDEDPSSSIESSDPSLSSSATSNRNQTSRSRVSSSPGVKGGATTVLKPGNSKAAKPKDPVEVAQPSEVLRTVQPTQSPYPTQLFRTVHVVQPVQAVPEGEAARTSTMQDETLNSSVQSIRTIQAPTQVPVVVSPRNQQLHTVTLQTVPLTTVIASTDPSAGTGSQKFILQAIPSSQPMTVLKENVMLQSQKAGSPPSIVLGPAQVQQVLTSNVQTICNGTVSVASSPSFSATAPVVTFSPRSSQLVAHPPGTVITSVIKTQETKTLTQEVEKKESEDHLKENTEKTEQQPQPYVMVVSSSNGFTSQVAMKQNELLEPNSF
Outline: as §1

EHF = target: T5, EHF (Homo sapiens, UniProt Q9NZC4 1-300)
T5 sequence: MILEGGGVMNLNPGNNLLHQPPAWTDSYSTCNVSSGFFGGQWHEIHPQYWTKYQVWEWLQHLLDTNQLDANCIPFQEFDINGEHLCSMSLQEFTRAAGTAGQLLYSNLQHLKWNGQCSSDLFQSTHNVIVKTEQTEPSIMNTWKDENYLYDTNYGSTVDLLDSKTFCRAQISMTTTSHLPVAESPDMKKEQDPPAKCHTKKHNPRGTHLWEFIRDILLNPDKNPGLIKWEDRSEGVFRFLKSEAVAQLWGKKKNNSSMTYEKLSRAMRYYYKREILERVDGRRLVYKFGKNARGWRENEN
Outline: as §1

SPI1 = SPI1 (Homo sapiens, UniProt P17947 1-270)
Outline: as §1

SPIB = SPIB (Homo sapiens, UniProt Q01892 1-262)
Sequence of SPIB (Q01892 whole entry): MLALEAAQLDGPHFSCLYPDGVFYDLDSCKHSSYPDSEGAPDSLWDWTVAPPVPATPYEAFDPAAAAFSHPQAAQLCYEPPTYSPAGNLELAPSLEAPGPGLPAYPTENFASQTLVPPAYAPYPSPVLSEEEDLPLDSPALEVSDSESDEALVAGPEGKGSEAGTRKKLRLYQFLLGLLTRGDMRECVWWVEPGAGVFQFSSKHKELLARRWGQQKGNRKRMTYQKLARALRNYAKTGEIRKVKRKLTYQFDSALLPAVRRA
Outline: as §1

ELK3 = target: T6, ELK3 (Homo sapiens, UniProt P41970 1-407)
T6 sequence: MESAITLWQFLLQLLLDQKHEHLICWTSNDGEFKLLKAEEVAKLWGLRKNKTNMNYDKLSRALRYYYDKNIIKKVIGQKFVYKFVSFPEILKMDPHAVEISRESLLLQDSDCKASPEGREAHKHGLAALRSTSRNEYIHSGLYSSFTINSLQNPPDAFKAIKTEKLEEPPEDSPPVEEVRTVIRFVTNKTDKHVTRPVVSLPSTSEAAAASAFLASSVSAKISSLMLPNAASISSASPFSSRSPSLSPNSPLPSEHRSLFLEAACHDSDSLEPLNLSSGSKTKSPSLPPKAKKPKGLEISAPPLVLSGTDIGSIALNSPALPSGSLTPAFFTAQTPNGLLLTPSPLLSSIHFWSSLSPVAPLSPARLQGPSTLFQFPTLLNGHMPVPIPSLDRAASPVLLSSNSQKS
Outline: as §1

FEV = target: T7, FEV (Homo sapiens, UniProt Q99581 1-238)
T7 sequence: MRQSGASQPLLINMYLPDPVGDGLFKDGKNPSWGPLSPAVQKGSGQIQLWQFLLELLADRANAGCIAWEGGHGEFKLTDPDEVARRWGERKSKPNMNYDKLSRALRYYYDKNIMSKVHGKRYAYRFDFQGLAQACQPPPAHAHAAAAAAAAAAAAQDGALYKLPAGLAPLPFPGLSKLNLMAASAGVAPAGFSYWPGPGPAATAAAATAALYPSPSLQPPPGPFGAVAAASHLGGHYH
Outline: as §1

ETV5 = ETV5 (Homo sapiens, UniProt P41161 1-510)
Sequence of ETV5 (P41161 whole entry): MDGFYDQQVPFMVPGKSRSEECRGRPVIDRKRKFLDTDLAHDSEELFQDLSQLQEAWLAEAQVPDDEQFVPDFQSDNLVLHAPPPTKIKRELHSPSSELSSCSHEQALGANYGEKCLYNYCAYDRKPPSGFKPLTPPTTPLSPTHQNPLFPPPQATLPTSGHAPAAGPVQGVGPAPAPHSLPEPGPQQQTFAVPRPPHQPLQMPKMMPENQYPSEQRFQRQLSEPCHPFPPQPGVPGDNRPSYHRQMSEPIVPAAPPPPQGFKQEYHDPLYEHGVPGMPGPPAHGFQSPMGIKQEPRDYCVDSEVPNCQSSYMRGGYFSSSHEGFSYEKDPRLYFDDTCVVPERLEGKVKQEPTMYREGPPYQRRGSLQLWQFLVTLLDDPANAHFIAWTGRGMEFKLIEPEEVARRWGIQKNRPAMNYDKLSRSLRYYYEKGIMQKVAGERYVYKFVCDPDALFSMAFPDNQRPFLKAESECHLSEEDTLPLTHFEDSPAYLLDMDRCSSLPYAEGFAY
Outline: as §1

SPIC = target: T8, SPIC (Homo sapiens, UniProt Q8N5J4 1-248)
T8 sequence: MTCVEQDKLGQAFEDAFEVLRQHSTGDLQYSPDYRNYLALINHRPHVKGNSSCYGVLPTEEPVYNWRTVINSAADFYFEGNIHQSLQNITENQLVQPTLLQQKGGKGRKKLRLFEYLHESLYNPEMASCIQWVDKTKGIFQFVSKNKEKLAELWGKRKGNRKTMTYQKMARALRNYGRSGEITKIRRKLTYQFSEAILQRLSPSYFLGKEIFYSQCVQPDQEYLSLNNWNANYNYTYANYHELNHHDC
Outline: as §1

ELF4 = ELF4 (Homo sapiens, UniProt Q99607 1-663)
Sequence of ELF4 (Q99607 whole entry): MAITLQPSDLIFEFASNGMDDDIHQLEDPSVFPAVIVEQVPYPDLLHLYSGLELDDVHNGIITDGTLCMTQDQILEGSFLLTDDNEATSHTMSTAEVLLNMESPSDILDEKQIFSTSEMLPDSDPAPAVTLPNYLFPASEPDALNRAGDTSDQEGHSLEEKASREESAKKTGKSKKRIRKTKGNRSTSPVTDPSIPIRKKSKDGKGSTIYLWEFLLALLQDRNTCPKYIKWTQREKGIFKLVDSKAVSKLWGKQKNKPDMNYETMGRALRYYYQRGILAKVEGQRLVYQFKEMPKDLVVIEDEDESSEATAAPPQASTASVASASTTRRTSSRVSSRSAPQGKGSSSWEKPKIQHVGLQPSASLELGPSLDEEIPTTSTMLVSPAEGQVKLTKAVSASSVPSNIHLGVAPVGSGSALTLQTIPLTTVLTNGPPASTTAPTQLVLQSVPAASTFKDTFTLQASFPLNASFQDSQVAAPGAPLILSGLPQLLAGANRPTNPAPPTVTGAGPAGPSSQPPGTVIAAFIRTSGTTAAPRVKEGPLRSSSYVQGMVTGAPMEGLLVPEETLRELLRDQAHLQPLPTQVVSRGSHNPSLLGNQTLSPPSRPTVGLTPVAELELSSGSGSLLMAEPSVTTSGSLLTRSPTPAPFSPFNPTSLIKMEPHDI
Outline: as §1

ELK4 = target: T9, ELK4 (Homo sapiens, UniProt P28324-2 1-405)
T9 sequence: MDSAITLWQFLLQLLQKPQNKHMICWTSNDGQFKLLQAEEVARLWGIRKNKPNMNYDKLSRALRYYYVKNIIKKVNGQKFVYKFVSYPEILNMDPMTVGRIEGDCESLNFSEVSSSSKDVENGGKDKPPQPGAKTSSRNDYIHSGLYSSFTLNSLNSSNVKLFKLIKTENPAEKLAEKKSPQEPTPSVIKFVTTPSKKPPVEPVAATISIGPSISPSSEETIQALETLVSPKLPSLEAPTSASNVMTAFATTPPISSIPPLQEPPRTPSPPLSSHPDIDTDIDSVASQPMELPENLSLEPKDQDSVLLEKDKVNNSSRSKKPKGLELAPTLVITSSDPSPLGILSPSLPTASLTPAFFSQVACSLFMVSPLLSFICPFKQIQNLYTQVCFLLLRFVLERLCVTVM
Outline: as §1

ELF3 = target: T10, ELF3 (Homo sapiens, UniProt P78545 1-371)
T10 sequence: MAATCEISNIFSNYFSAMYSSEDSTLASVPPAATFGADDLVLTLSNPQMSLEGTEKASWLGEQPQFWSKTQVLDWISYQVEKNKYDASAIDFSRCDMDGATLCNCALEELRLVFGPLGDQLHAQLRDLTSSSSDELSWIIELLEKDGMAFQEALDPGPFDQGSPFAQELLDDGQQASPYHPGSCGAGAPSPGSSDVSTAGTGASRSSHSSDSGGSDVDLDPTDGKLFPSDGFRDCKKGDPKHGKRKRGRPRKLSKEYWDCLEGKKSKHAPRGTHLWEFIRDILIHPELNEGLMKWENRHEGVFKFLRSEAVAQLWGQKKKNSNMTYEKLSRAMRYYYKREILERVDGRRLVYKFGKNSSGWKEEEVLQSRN
Outline: as §1

ETV1 = ETV1 (Homo sapiens, UniProt P50549 1-477)
Sequence of ETV1 (P50549 whole entry): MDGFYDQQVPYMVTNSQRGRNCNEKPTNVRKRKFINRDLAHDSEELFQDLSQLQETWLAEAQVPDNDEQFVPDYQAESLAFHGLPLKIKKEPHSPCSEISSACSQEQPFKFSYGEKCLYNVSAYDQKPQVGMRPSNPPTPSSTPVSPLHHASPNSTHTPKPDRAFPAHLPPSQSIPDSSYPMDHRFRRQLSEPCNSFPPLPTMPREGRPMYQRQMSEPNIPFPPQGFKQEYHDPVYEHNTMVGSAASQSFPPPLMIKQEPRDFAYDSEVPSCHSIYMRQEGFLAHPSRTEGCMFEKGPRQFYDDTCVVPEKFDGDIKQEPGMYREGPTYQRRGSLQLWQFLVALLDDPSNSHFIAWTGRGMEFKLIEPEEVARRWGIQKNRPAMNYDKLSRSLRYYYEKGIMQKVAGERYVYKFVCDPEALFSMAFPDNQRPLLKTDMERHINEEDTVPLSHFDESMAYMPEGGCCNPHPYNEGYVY
Outline: as §1

ETV2 = target: T11, ETV2 (Homo sapiens, UniProt O00321 1-342)
T11 sequence: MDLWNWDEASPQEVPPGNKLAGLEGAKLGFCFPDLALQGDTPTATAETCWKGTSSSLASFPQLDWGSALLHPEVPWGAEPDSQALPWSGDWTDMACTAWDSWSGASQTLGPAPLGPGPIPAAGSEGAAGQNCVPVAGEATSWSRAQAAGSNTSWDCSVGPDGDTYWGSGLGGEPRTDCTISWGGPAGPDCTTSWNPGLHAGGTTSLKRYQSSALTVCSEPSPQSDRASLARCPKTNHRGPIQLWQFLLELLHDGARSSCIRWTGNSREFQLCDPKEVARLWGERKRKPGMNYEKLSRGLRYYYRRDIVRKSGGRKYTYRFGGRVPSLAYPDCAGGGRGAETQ
Outline: as §1

Sequence	binding signal (FLI1)	binding signal (ELK1)	binding signal (GABPA)	binding signal (ERG)	binding signal (ELF1)	binding signal (EHF)	binding signal (SPI1)	binding signal (SPIB)	binding signal (ELK3)	binding signal (FEV)	binding signal (ETV5)	binding signal (SPIC)	binding signal (ELF4)	binding signal (ELK4)	binding signal (ELF3)	binding signal (ETV1)	binding signal (ETV2)
GTTACA	1.15 fold enrichment (6-mer frequency, TF over GST control)	1.1 fold enrichment (6-mer frequency, TF over GST control)	1.09 fold enrichment (6-mer frequency, TF over GST control)	1.13 fold enrichment (6-mer frequency, TF over GST control)	1.14 fold enrichment (6-mer frequency, TF over GST control)	1.2 fold enrichment (6-mer frequency, TF over GST control)	1.11 fold enrichment (6-mer frequency, TF over GST control)	1.09 fold enrichment (6-mer frequency, TF over GST control)	1.24 fold enrichment (6-mer frequency, TF over GST control)	1.18 fold enrichment (6-mer frequency, TF over GST control)	1.16 fold enrichment (6-mer frequency, TF over GST control)	1.14 fold enrichment (6-mer frequency, TF over GST control)	1.11 fold enrichment (6-mer frequency, TF over GST control)	1.26 fold enrichment (6-mer frequency, TF over GST control)	1.15 fold enrichment (6-mer frequency, TF over GST control)	1.11 fold enrichment (6-mer frequency, TF over GST control)	–
ATGTGT	1.04 fold enrichment (6-mer frequency, TF over GST control)	1.11 fold enrichment (6-mer frequency, TF over GST control)	1.06 fold enrichment (6-mer frequency, TF over GST control)	1.03 fold enrichment (6-mer frequency, TF over GST control)	1.03 fold enrichment (6-mer frequency, TF over GST control)	1.08 fold enrichment (6-mer frequency, TF over GST control)	1.08 fold enrichment (6-mer frequency, TF over GST control)	1.11 fold enrichment (6-mer frequency, TF over GST control)	1.06 fold enrichment (6-mer frequency, TF over GST control)	1.02 fold enrichment (6-mer frequency, TF over GST control)	1.16 fold enrichment (6-mer frequency, TF over GST control)	1.17 fold enrichment (6-mer frequency, TF over GST control)	1.08 fold enrichment (6-mer frequency, TF over GST control)	1.05 fold enrichment (6-mer frequency, TF over GST control)	–	1.18 fold enrichment (6-mer frequency, TF over GST control)	1.11 fold enrichment (6-mer frequency, TF over GST control)
